Assay outcomes as filed in PubChem BioAssay.
Most compounds without a hit are left out; they make up all but 3.9% or so of the library.
HepG2 viability – qHTS for Inhibitors of TGF-b: Cytotox Counterscreen | HepG2 CAGA-GFP viability, ATP luminescence, 18 h | Potency, µM (top dose mostly 46.1 µM), without a hit: top-dose activity change, negative = cytotoxicity, hits mostly cytotoxic | 410,000 tested, 0.76% active | AID 588856, 2011
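CellTiter-Glo luminescence gave cytotoxicity after 18 hours at 37 degrees C. The cells were HepG2 CAGA-GFP in 1% FBS DMEM, stimulated with 500 pg/mL TGF-beta after compound addition. %Activity was normalised to no-cell wells (complete cell-killing) and DMSO (no toxicity), and curves were fitted and classified.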
HT1080-NT tox – qHTS for induction of synthetic lethality in tumor cells producing 2HG: qHTS for the HT-1080-NT fibrosarcoma cell line | HT-1080-NT fibrosarcoma viability, CellTiter-Glo ATP luminescence, 48 h | Potency, µM (titrated, usually from 46.1 µM), without a hit: at the highest dose activity, negative = less viability, hits mostly cytotoxic | 360,000 tested, 1.6% active;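 further: NT is the 2HG producing partner of a matched IDH1 knockdown line; 0% = DMSO-treated cells and -100% = media-only wells without cells; nearly all actives have a fitted effect of over 55% in size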
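Luminescent CellTiter-Glo readout after 48 hours of compound exposure at 37 degrees C defined viability of HT-1080-NT cells. Activity was normalized to DMSO wells and cell-free media wells; concentration-response curves were fitted and assigned curve classes.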
HT1080 IDH1KD tx – qHTS for induction of synthetic lethality in tumor cells producing 2HG: qHTS for the HT-1080-IDH1KD cell line; HT-1080 IDH1 knockdown viability, ATP luminescence, 48 h; Potency, µM (top dose mostly 46.1 µM), inactives show at the top dose activity, negative = toxicity, hits mostly cytotoxic; 360,000 tested, 2% active;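 further: 0% = DMSO wells and -100% = cell-free medium wells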
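Using the IDH1-knockdown HT-1080 line run in the same batch and compound series as the NT line, viability after 48 h at 37 °C was determined by CellTiter-Glo luminescence and expressed as % activity.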
TGFb inhibitor – qHTS for Inhibitors of TGF-b; HepG2 CAGA-GFP TGF-b/SMAD3 reporter, GFP fluorescence, 18 h; TGF-beta stimulated, 500 pg/mL final; Potency, µM (highest dose often 46.1 µM), inactives show at the highest dose activity, negative = inhibition, usual class: inhibitors; 410,000 tested, 1.2% active; AID 588855, 2011; further: on the % scale 0 is the no-effect control and ±100 the full control effect; nearly all actives have a fitted effect of over 65% in size
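HEPG2 CAGA-GFP cells (1000/well, DMEM with 1% FBS) were pre-incubated 2 h at 37 degrees C, given compound by pin tool, then stimulated with TGF-beta at 500 pg/mL final for 18 h before per-cell GFP fluorescence imaging.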
S2 tox – Viability Counterscreen for Primary qHTS for Inhibitors of ATXN expression. S2 cells (HEK-293 line with an ATXN2-luciferase reporter) viability, CellTiter-Fluor protease fluorescence, 24 h. Potency, µM (top dose mostly 56.7 µM), actives largely listed as cytotoxic. 400,000 tested, 0.49% active. AID 651635, 2014; further: nearly all actives have a fitted effect of over 40% in size
ATXN2 expr inh – Primary qHTS for Inhibitors of ATXN expression; Potency, µM (top dose mostly 57 µM), without a hit: at the highest dose activity change, negative = inhibition, hits mostly inhibitors; HEK-293 ATXN2-luciferase reporter, luminescence, 24 h; 360,000 tested, 0.72% active; further: on the % scale 0 is the no-effect control and ±100 the full control effect; nearly all actives have a fitted effect of over 55% in size
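ATXN2-luciferase reporter cells (luciferase flanked by upstream and downstream ATXN2 gene portions) were treated 24 h at 37 °C with compounds at up to 57 uM. SteadyGlo luminescence gave expression; GF-AFC fluorescence gave viability.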
An asterisk follows results filed as active; i = inactive; ? = inconclusive; / = not tested or not shown; [ ] = remark or other dose. The call rests on the fitted dose curve; in most records, active means well fitted curve in the direction sought with a large enough effect; inconclusive means small, poorly fitted or top-dose-only effect, or another doubt; inactive means no such curve, though single readings can be large; an effect the other way counts as inactive or inconclusive. Potency means the concentration at half of the fitted maximal effect.

SMILES | HepG2 viability | HT1080-NT tox | HT1080 IDH1KD tx | TGFb inhibitor | S2 tox | ATXN2 expr inh
CN1c2ccccc2C(C)(C)C12C=Nc1c(ccc3ccccc13)O2 (configuration not stated) | -28.2% | 5.0% | -11.3% | ? | i | 38.5%
O=C(NNc1nc2ccc(Cl)cc2s1)c1cc(-c2cccs2)nc2ccccc12 | -60.8% | ? | ? | 8.91µM* | ? | 31.6µM*
CCOC(=O)/C=C1\NC(C)(C)Cc2cc(OC)c(OC)cc21 | -23.0% | 1.6% | -2.7% | -7.6% | i | 4.6%
COc1cccc(CNC(=O)COCc2cc(-c3ccc4c(c3)OCO4)on2)c1 | -14.5% | / | / | ? | / | /
O=C(c1ccc(Cl)cc1)C1C2C(=O)N(c3ccccc3)C(=O)C2C2CCCN21 (configuration not stated) | 17.6% | 8.7% | 13.5% | 16.5% | i | -1.7%
COc1cc(OC)cc(C(=O)Nc2ccc3nc4c(c(Nc5ccc(OC)c(OC)c5)c3c2)CCCC4)c1 | 15.8µM* | / | / | 12.6µM* | 28.2µM* | 20µM*
Cc1cccc(-c2nnc(SCCC(=O)O)o2)c1 | -6.2% | / | / | -4.7% | i | 1.41µM*
COc1cc(NC(=O)CN2CCN(c3ccc(F)cc3)CC2)cc(OC)c1 | 0.4% | / | / | -10.3% | i | 1.1%
O=c1cc(-c2ccccc2Cl)oc2c([N+](=O)[O-])c(O)cc(O)c12 | -5.9% | -28.8% | -29.3% | 12.6µM* | i | ?
O=c1c2ccccc2sn1-c1ccc(S(=O)(=O)N2CCOCC2)cc1 | -20.0% | / | / | -26.0% | / | /
COc1ccc(C(OCC(O)CNCCc2ccccc2)c2ccc(OC)cc2)cc1 (configuration not stated) | -76.3% | 23.1µM* | 23.1µM* | ? | ? | ?
CC1(C(=O)NCc2cccs2)Cc2c(-c3cccc(C(F)(F)F)c3)ccnc2O1 (configuration not stated) | -14.5% | 5.8µM* | 4.61µM* | ? | i | -22.3%
COc1ccc(OCc2cccc(C(=O)O)c2)cc1 | -57.1% | ? | ? | 3.3% | i | 0.316µM*
CN(C)CC(C)(O)c1ccc2c(c1)CN(Cc1cccn1-c1ncccn1)CCO2 (configuration not stated) | / | / | / | / | i | /
O=C(O)C(c1ccccc1)N1C(=O)/C(=C/c2cccs2)SC1=S (configuration not stated) | 7.3% | 24.6% | 13.9% | -1.8% | i | 4.9%
O=C(CSc1n[nH]c(-c2ccccn2)n1)Nc1ccccc1 | -33.6% | ? | 20.6µM* | ? | i | ?
CC(C)N1C[C@@H](Sc2ccccn2)C[C@H]1C(=O)Nc1ccc2c(c1)Nc1ccccc1CC2 | / | / | / | / | i | /
CSCCOC(=O)c1[nH]c2c(c1C)C(=O)CC(c1ccco1)C2 (configuration not stated) | -11.6% | ? | 2.31µM* | ? | ? | -16.6%
O=C(NC1CCN(C(=O)N2c3ccccc3Sc3ccccc32)CC1)c1ccco1 | -3.2% | ? | 20.6µM* | -22.8% | ? | 25.8%
CCN(C(=O)c1cn(CC)c(=O)c2cc(OC)c(OC)cc12)c1ccc(C)c(C)c1 | -16.8% | / | / | -7.9% | i | -13.1%
COC(=O)CCSc1cc(NCCOC(C)=O)c([N+](=O)[O-])c2nonc12 | -75.0% | 20.6µM* | ? | ? | i | 4.3%
COc1ccc(C(=O)Nc2oc(-c3ccccc3)c(-c3ccccc3)c2C#N)cc1 | -27.6% | -28.7% | ? | -22.8% | i | -2.9%
